Measurements from the supplement of paper PMC12350171.
Where a name gives a salt, the structure may show the parent alone.

Key:
Assay in all cases: growth AUC normalised to DMSO control (median) (fraction of control); higher = less growth inhibition, active = hit call of the paper
Details in all cases: 20 µM;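 active = normalised median growth AUC below 0.1 of DMSO control; inactive = AUC 0.1 or higher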
P. vulgatus RND KO = test system: P. vulgatus RND KO
Outline: (§1)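 After two overnight anaerobic passages, strains were inoculated at OD578 0.01 into mGAM in 96-well plates containing approved-drug library compounds at 20 μM and 1% DMSO. Growth was followed by reading OD578 hourly for 24 h within an anaerobic incubator. Area under the curve, taken by the trapezoidal rule up to the start of stationary phase, was normalised to same-plate vehicle wells, and the median of three biological replicates is listed.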

P. vulgatus WT = test system: P. vulgatus WT
Outline: as §1

[1] = test system: S. enterica typhimurium WT
Outline: as §1

[2] = test system: S. enterica typhimurium tolC KO
Outline: as §1

Measured: growth AUC normalised to DMSO control
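Also: active when median AUC fell below 0.1.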

CC(=O)OCC(=O)[C@@]1(O)CC[C@H]2[C@@H]3CCC4=CC(=O)C=C[C@]4(C)[C@@]3(F)[C@@H](O)C[C@@]21C [Isoflupredone acetate]
inactive: P. vulgatus RND KO 1.03 | P. vulgatus WT 0.986 | [1] 1 | [2] 0.98

Cn1cc([S+](C)[O-])c(=O)c2ccc(F)cc21 (configuration not stated) [Flosequinan]
inactive: P. vulgatus RND KO 1.04 | P. vulgatus WT 1.03 | [1] 0.992 | [2] 0.99

Cc1ccc2c([nH]c(=O)c3c(=O)cc(C(=O)OCCC(C)C)oc32)c1C [Repirinast]
inactive: P. vulgatus RND KO 0.94 | P. vulgatus WT 0.943 | [1] 1.01 | [2] 0.924

CNCc1cc(-c2ccccc2F)n(S(=O)(=O)c2cccnc2)c1 [Vonoprazan]
inactive: P. vulgatus RND KO 1.02 | P. vulgatus WT 1.04 | [1] 1 | [2] 0.995

CCOC(=O)CC(=O)N1CCSC1COc1ccccc1OC (configuration not stated) [Moguisteine]
inactive: P. vulgatus RND KO 0.965 | P. vulgatus WT 0.965 | [1] 1.01 | [2] 0.986

CC(C)=CCC1C(=O)N(c2ccccc2)N(c2ccccc2)C1=O [Feprazone]
inactive: P. vulgatus RND KO 1.04 | P. vulgatus WT 1.09 | [1] 1 | [2] 0.983

COCCCOc1cc(C[C@@H](C[C@H](N)[C@@H](O)C[C@H](C(=O)NCC(C)(C)C(N)=O)C(C)C)C(C)C)ccc1OC [Aliskiren hemifumarate]
inactive: P. vulgatus RND KO 1 | P. vulgatus WT 1.05 | [1] 0.997 | [2] 1

OCCN1CCN(CC/C=C2/c3ccccc3Sc3ccc(C(F)(F)F)cc32)CC1 [Flupentixol dihydrochloride cis-(Z)]
inactive: P. vulgatus RND KO 0.946 | P. vulgatus WT 0.997 | [1] 1.01 | [2] 0.828

CCN(CC)C(=O)c1cccnc1 [Nikethamide]
inactive: P. vulgatus RND KO 0.992 | P. vulgatus WT 1 | [1] 1 | [2] 1.01

C[C@H]1[C@@H](O)O[C@@H]2O[C@@]3(C)CC[C@H]4[C@H](C)CC[C@@H]1[C@@]24OO3 [Artenimol]
inactive: P. vulgatus RND KO 1.04 | P. vulgatus WT 1.04 | [1] 1 | [2] 1

COc1ccc(CNc2nc(N3CCC[C@H]3CO)ncc2C(=O)NCc2ncccn2)cc1Cl [Avanafil]
inactive: P. vulgatus RND KO 1 | P. vulgatus WT 1.03 | [1] 1.01 | [2] 0.962

Oc1ccc(C2CNCCc3c2cc(O)c(O)c3Cl)cc1 (configuration not stated) [Fenoldopam]
inactive: P. vulgatus RND KO 0.995 | P. vulgatus WT 0.992 | [1] 0.985 | [2] 0.978

Cc1cc(C#N)cc(C)c1Oc1nc(Nc2ccc(C#N)cc2)nc(N)c1Br [Etravirine]
inactive: P. vulgatus RND KO 1.03 | P. vulgatus WT 1.02 | [1] 1.01 | [2] 1.01

NC(=O)OCC(COC(N)=O)c1ccccc1 [Felbamate]
inactive: P. vulgatus RND KO 1 | P. vulgatus WT 1.04 | [1] 0.999 | [2] 1

Oc1c(Cl)cc(Cl)cc1Sc1cc(Cl)cc(Cl)c1O [Bithionol]
active: P. vulgatus RND KO 0.0149 | P. vulgatus WT 0.0115 | [2] 0.0167
inactive: [1] 0.991

OC(CNCC(O)C1CCc2cc(F)ccc2O1)C1CCc2cc(F)ccc2O1 (configuration not stated) [Nebivolol hydrochloride]
inactive: P. vulgatus RND KO 0.957 | P. vulgatus WT 1.01 | [1] 0.998 | [2] 0.925

CCCCc1ncc(/C=C(\Cc2cccs2)C(=O)O)n1Cc1ccc(C(=O)O)cc1 [Eprosartan mesylate]
inactive: P. vulgatus RND KO 1.02 | P. vulgatus WT 1.02 | [1] 1.01 | [2] 1

CCCCOC(=O)c1ccccc1Nc1cccc(C(F)(F)F)c1 [Ufenamate]
inactive: P. vulgatus RND KO 1.02 | P. vulgatus WT 0.978 | [1] 0.998 | [2] 0.992

COc1ccc(C2C(=O)c3ccccc3C2=O)cc1 [Anisindione]
inactive: P. vulgatus RND KO 1 | P. vulgatus WT 1 | [1] 0.973 | [2] 0.749

CNCC[C@@H](Oc1cccc2ccccc12)c1cccs1 [(R)-Duloxetine hydrochloride]
inactive: P. vulgatus RND KO 1.02 | P. vulgatus WT 0.993 | [1] 0.999 | [2] 0.929

CC(C)COC(=O)OCN1C(=O)CN(CCN2CC(=O)N(COC(=O)OCC(C)C)C(=O)C2)CC1=O [Sobuzoxane]
inactive: P. vulgatus RND KO 1.04 | P. vulgatus WT 1.08 | [1] 0.998 | [2] 1

C[C@H](NCc1ccc(OCc2cccc(F)c2)cc1)C(N)=O [Safinamide]
inactive: P. vulgatus RND KO 1.02 | P. vulgatus WT 1.01 | [1] 0.986 | [2] 1

CC1=C(C(=O)O)N2C(=O)[C@@H](NC(=O)[C@H](N)C3=CCC=CC3)[C@H]2SC1 [Cephradine monohydrate]
inactive: P. vulgatus RND KO 1.04 | P. vulgatus WT 1.05 | [1] 0.991 | [2] 1.01

COc1cc(N)cn[n+]1-c1ccccc1 [Amezinium metilsulfate]
inactive: P. vulgatus RND KO 1.01 | P. vulgatus WT 1 | [1] 1 | [2] 1

CS(=O)(=O)c1ccc([C@@H](O)[C@@H](CF)NC(=O)C(Cl)Cl)cc1 [Florfenicol]
active: P. vulgatus RND KO 0.0099 | P. vulgatus WT 0.00788 | [1] 0.00248 | [2] 0.00279

CC(=O)N[C@H]1[C@H]([C@H](O)[C@H](O)CO)OC(C(=O)O)=C[C@@H]1NC(=N)N [Zanamivir]
inactive: P. vulgatus RND KO 1.06 | P. vulgatus WT 1.1 | [1] 1 | [2] 1.02

CN[C@@H]1[C@@H](O[C@H]2O[C@H](CO)[C@@H](N)[C@H](O)[C@H]2O)OC2C[C@@H](N)[C@@H](O[C@H]3[C@H](O)[C@@H](O)[C@H](N)C[C@@H]3N)OC2[C@@H]1O (some centres not stated) [Apramycin]
inactive: P. vulgatus RND KO 1 | P. vulgatus WT 0.998 | [1] 1.01 | [2] 0.996

N[C@@H](CSCCCO)C(=O)O [Fudosteine]
inactive: P. vulgatus RND KO 1 | P. vulgatus WT 0.987 | [1] 0.996 | [2] 1

CC(C)OC(=O)CCC/C=C\C[C@@H]1[C@@H](CC[C@@H](O)CCc2ccccc2)[C@H](O)C[C@@H]1O [Latanoprost]
inactive: P. vulgatus RND KO 0.958 | P. vulgatus WT 0.966 | [1] 1.01 | [2] 0.896

Cc1ccc(Nc2c(F)cccc2Cl)c(CC(=O)O)c1 [Lumiracoxib]
inactive: P. vulgatus RND KO 0.985 | P. vulgatus WT 1.01 | [1] 1 | [2] 1

O=C1[C@H]2CCCC[C@H]2C(=O)N1CCCCN1CCN(c2nsc3ccccc23)CC1 [Perospirone hydrochloride]
inactive: P. vulgatus RND KO 0.997 | P. vulgatus WT 0.986 | [1] 0.998 | [2] 0.98

C[C@@H]1C[C@H]2[C@@H]3C[C@H](F)C4=CC(=O)C=C[C@]4(C)[C@@]3(F)[C@@H](O)C[C@]2(C)[C@@]1(O)C(=O)COC(=O)C(C)(C)C [Flumethasone pivalate]
inactive: P. vulgatus RND KO 0.995 | P. vulgatus WT 1 | [1] 0.999 | [2] 1

CC(C)CN(C[C@@H](O)[C@H](Cc1ccccc1)NC(=O)O[C@H]1CCOC1)S(=O)(=O)c1ccc(N)cc1 [Amprenavir]
inactive: P. vulgatus RND KO 1.01 | P. vulgatus WT 1.06 | [1] 0.995 | [2] 0.995

CCN[C@@H]1C[C@H](N)[C@@H](O[C@H]2OC(CN)=CC[C@H]2N)[C@H](O)[C@H]1O[C@H]1OC[C@](C)(O)[C@H](NC)[C@H]1O [Netilmicin sulfate]
inactive: P. vulgatus RND KO 1.02 | P. vulgatus WT 1.04 | [1] 0.996 | [2] 0.932

O=C(Cn1c(=O)sc2ccc(Cl)cc21)N1CCN(CCO)CC1 [Tiaramide Hydrochloride]
inactive: P. vulgatus RND KO 1 | P. vulgatus WT 1.04 | [1] 1.01 | [2] 0.995

Cc1c(C(=O)NN2CCCCC2)nn(-c2ccc(Cl)cc2Cl)c1-c1ccc(Cl)cc1 [Rimonabant]
inactive: P. vulgatus RND KO 1.05 | P. vulgatus WT 1.07 | [1] 1 | [2] 1

CCCCCOC(=O)Nc1nc(=O)n([C@@H]2O[C@H](C)[C@@H](O)[C@H]2O)cc1F [Capecitabine]
inactive: P. vulgatus RND KO 0.987 | P. vulgatus WT 0.998 | [1] 0.982 | [2] 0.994

CCOc1ccc(NC(=O)CC(C)O)cc1 (configuration not stated) [Bucetin]
inactive: P. vulgatus RND KO 0.981 | P. vulgatus WT 0.981 | [1] 1 | [2] 0.992

CC1=C(C)C(=O)C(C(CCCCCC(=O)O)c2ccccc2)=C(C)C1=O (configuration not stated) [Seratrodast]
inactive: P. vulgatus RND KO 0.944 | P. vulgatus WT 0.967 | [1] 1.01 | [2] 0.999

CC(=O)N[C@@H](CCC(N)=O)C(=O)O [Acetyl-L-glutamine]
inactive: P. vulgatus RND KO 0.995 | P. vulgatus WT 1 | [1] 0.998 | [2] 0.999

CC(C)Cc1ccc(CC(=O)O)cc1 [Ibufenac]
inactive: P. vulgatus RND KO 1.06 | P. vulgatus WT 1.06 | [1] 1.01 | [2] 0.981

N[C@H](Cc1ccccc1)C(=O)O [D-phenylalanine]
inactive: P. vulgatus RND KO 0.996 | P. vulgatus WT 0.985 | [1] 0.995 | [2] 1

CC(=O)Nc1c(I)c(NC(C)=O)c(I)c(C(=O)O)c1I [Diatrizoic acid dihydrate]
inactive: P. vulgatus RND KO 0.922 | P. vulgatus WT 0.995 | [1] 0.998 | [2] 0.995
